Screening data (PubChem)
Mcl1-Noxa inh: disrupts binding of human Mcl-1 to Noxa peptide | Q07820 | TR-FRET Mcl-1/Noxa peptide binding, 2 h | inhibition, % at 21.7 µM | 220,000 compounds, 1.5% hits | AID 1022;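 active means compounds that cut the protein-peptide binding signal by more than 50% relative to plate controls in a single-dose test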;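 further: His-tagged Mcl-1 with rhodamine Noxa BH3 peptide and terbium anti-His antibody; 0% = Mcl-1 plus Noxa peptide wells and 100% = peptide-only wells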
Target sequence (Q07820 whole entry, looked up): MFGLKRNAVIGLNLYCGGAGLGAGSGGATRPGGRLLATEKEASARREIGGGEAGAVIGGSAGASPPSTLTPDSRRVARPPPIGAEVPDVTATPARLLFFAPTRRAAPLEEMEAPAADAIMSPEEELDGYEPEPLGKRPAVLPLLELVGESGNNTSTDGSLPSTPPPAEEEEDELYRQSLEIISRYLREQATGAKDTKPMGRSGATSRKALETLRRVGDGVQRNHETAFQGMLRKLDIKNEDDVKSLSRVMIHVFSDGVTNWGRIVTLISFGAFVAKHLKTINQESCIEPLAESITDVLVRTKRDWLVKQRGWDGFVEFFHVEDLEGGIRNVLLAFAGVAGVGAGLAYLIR
14-3-3 Bad PPI: disrupts binding of bovine 14-3-3 zeta to phospho-Bad peptide | 220,000 compounds, 0.71% hits | P63103 | inhibition, % at 21.7 µM | TR-FRET 14-3-3zeta/Dy647-pBad peptide displacement, 1 h;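 active means inhibition above about 70%, limit read from the data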;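 further: 0% = full 14-3-3 plus peptide FRET controls and 100% = background without 14-3-3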
Target sequence (P63103 whole entry, looked up): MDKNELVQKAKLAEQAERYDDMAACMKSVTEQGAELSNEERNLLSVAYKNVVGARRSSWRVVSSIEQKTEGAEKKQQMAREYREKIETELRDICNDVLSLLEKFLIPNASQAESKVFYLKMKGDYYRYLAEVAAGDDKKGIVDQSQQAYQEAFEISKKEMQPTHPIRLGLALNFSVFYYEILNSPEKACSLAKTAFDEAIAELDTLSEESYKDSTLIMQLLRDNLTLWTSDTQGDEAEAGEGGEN
Arbovirus inh: blocks arbovirus infection; arbovirus infection cell-based antiviral screen; inhibition, % at 10 µM; AID 1251; 200,000 compounds, 0.37% hits; in the data active means inhibition above about 30%
Bim-Mcl-1: human Bim-Mcl-1 interaction inhibition; 190,000 compounds, 0.1% hits; Bead-based flow cytometry, Bim peptide-Mcl-1 binding; AID 1009; Q07820; inhibition, % at 10 µM; in the data active means inhibition above about 40%;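 further: 0% = no compound tracer wells and 100% = peptide blocker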
Mcl1-Bid inh: Mcl-1/Bid interaction inhibition | Q07820 | TR-FRET Mcl-1/Bid-Dy647 peptide binding, 1536-well | inhibition, % at 21.7 µM | 220,000 compounds, 0.97% hits;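 active means compounds that cut the binding signal by more than half at the single screening dose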;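 further: His-tagged Mcl-1 with europium anti-His antibody binding Bid BH3 peptide; 0% = Mcl-1 plus peptide wells and 100% = peptide-only wells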
Starred values were filed as active, the others as inactive; / = not tested or not shown; [ ] = another dose, or the depositor's remark. This is a sample that favours compounds with a hit; in the whole collection about 3% have one here.

SMILES | Mcl1-Noxa inh | 14-3-3 Bad PPI | Arbovirus inh | Bim-Mcl-1 | Mcl1-Bid inh
O=c1nc2n(c3ncccc13)CCCCC2 | 9.4 | 6.0 | 13.3 | 0.0 | -1.1
COCCCN(C(=O)c1cc2c(s1)CCC2)c1c(N)n(Cc2ccccc2)c(=O)[nH]c1=O | 53.0* | -14.3 | 12.5 | 0.0 | -17.8
CCOc1ccc(CN2CCC(C(=O)N3CCN(c4ccccc4F)CC3)CC2)cc1OC | 19.6 | 73.7* | 1.2 | -2.0 | 34.4
CN1/C(=C\C=N\O)C(C)(C)c2ccccc21 | 6.8 | -11.7 | -1.5 | 0.0 | -12.1
Cc1ccc(NC(=O)COC(=O)c2ccc3c(c2)NC(=O)C2CCCN32)cc1 (centres undefined) | 20.1 | 40.7 | 0.8 | 0.0 | -47.6
c1ccc(-n2cccc2CNC2CCCCC2)cc1 | 13.4 | 70.1* | 4.4 | 0.0 | -10.3
Cc1cc(Cl)ccc1OCCCC(N)=O | 70.7* | 2.6 | 10.1 | -2.0 | -10.1
NS(=O)(=O)c1ccc(-c2ccc(/C=N/Nc3ccc(C(=O)O)cc3)o2)cc1 | 59.1* | 3.5 | / | / | -83.4
CCOC(=O)c1c(NC(=O)CSc2nncs2)sc(C)c1C | 17.2 | -6.1 | -11.5 | -3.0 | 9.9
Cn1c(=O)c2c(nc(N/N=C/c3cccnc3)n2Cc2ccccc2)n(C)c1=O | 9.5 | -8.2 | / | / | -27.5
O=S(=O)(c1ccc(Cl)cc1)N1CCC(N2CCOCC2)CC1 | -0.6 | 80.4* | 0.0 | 1.0 | 28.8
CN(C)c1ccc(C2CC(c3ccccc3)=Nc3nc(-c4ccccc4)cn32)cc1 (centres undefined) | 17.5 | -24.1 | -8.3 | -3.0 | -22.2
O=C(Cc1cccs1)Nc1nnc(SCc2cccc3ccccc23)s1 | 68.4* | -6.0 | 0.9 | -3.0 | 18.2
Cc1cc(C)nc(SCC(N)=O)n1 | -12.8 | 1.4 | / | / | -13.6
COc1ccc2nc(N3C(=O)CC(Cc4ccc(Cl)cc4)C3=O)sc2c1 (centres undefined) | -7.8 | 6.1 | 27.6 | -4.0 | -12.6
CSc1nc2ccc(NC(=O)c3cc4ccccc4o3)cc2s1 | 1.7 | 4.8 | 3.0 | 0.0 | -3.1
COc1ccc(OC)c(N2C(=O)[C@@H]3C(c4ccccc4Cl)=NO[C@@H]3C2=O)c1 | 59.3* | 13.9 | 12.9 | 2.0 | -40.3
CCOC(=O)C1=C(CP(=O)(c2ccccc2)c2ccccc2)NC(=O)NC1c1ccc(OC)cc1 (centres undefined) | 4.4 | 7.7 | 13.1 | 74.0* | -2.9
O=C(NCc1cccnc1)c1ccccc1NS(=O)(=O)c1ccc(F)cc1F | 23.2 | 3.2 | / | / | -11.3
O=[N+]([O-])c1cc(Br)c(OCc2nnc(-c3ccccc3)o2)c(Br)c1 | -9.5 | -6.8 | 12.9 | -2.0 | -17.0
O=c1c2ccccc2nc(/C=C/c2cccnc2)n1CCc1ccccc1 | 21.9 | 68.3 | / | / | 95.2*
O=C(Nc1nc(-c2ccccn2)cs1)C1CC(=O)N(c2ccc3c(c2)OCCO3)C1 (centres undefined) | 70.7* | -12.9 | -15.7 | 0.0 | -94.4
CCCCN1C(=O)C2C3C=CC(C2C1=O)C1C2C(=O)N(CCCC)C(=O)C2C31 (centres undefined) | -0.9 | 0.6 | 0.5 | 0.0 | 42.4
O=C(CCN1CCC(c2cccs2)=N1)c1cccs1 | 10.2 | -15.2 | / | / | -35.7
CC(C)=NNc1cc([N+](=O)[O-])cc2c1C(=O)N(C)S2=O (centres undefined) | 7.9 | -1.4 | 1.9 | -2.0 | -34.5
SMILES | Mcl1-Noxa inh | 14-3-3 Bad PPI | Arbovirus inh | Bim-Mcl-1 | Mcl1-Bid inh
Nc1ccc(C(=O)N/N=C\C=C\c2ccc([N+](=O)[O-])cc2)cc1 | 28.4 | -1.1 | 0.0 | 0.0 | -30.6
CCCS(=O)(=O)N1CCN(CC2CC3C=CC2C3)CC1 (centres undefined) | 18.1 | 71.9* | -7.1 | 2.0 | -7.5
CC/C(C)=N/Nc1nc(-c2cc3cccc(OC)c3oc2=O)cs1 | 20.4 | -7.5 | / | / | -51.8
C=C(C)CSc1cc(C)c(C#N)c2nc3ccccc3n12 | 50.1 | 4.3 | 5.8 | -4.0 | -8.8
CC(Sc1nc(N)cc(=O)[nH]1)C(=O)Nc1cccc(Cl)c1 (centres undefined) | 8.4 | -6.5 | -0.3 | -4.0 | -22.9
COc1ccc2c(c1)CC1c3c(cc4c(c3-2)OCO4)CC[N+]1(C)[O-] (centres undefined) | 21.5 | -3.1 | / | / | -19.3
O=S(=O)(c1cccs1)N1CCCc2cccc(O)c21 | 12.3 | 74.2* | 2.2 | -1.0 | -62.6
CO/N=C/c1ccc(OC)c(Oc2nc(OC)cc(OC)n2)c1 | 7.5 | -0.2 | -8.9 | -1.0 | -22.7
O=C(CNC(=O)C1COc2ccccc2O1)N/N=C\c1ccc(Cl)cc1 (centres undefined) | 7.5 | 3.4 | / | / | 25.7
O=C(/C=C/c1ccc2c(c1)OCO2)Nc1nc(-c2ccc(F)cc2)cs1 | 4.0 | 5.2 | -19.3 | -4.0 | -7.4
Cc1nn(-c2ccccn2)c2c1C(=O)C(Br)CC2 (centres undefined) | 54.6* | -14.5 | -8.4 | 18.0 | -8.8
COCCCNC(=O)c1ccc2c3c(onc13)-c1ccccc1C2=O | 55.5* | -0.2 | / | / | -109.3
CC1(C)CC(N=c2cc(-c3ccccc3)oc3ccc(Cl)cc23)CC(C)(C)N1 | 10.2 | 17.7 | -33.5 | -5.0 | 8.5
CC(C)OCCCNc1ncnc2c1[nH]c1ccccc12 | 2.7 | 2.0 | -3.1 | -2.0 | -7.2
C/C(=N\NC(=O)c1c(Cl)c(C)nn1C)c1ccc(NC(=O)COc2ccc(Cl)cc2C)cc1 | -5.4 | 0.5 | -8.5 | -3.0 | 0.5
COc1cccc2c1nc(C)c1cc(C)oc12 | -43.1 | -1.4 | 1.3 | -2.0 | 98.9*
O=C(Nc1ccc(O)c(-c2nc3ccccc3o2)c1)C1(c2ccc(Br)cc2)CCCC1 | -117.7 | -8.2 | -2.9 | -6.0 | -14.5
COc1cccc(OC)c1OCCCCn1cnc2ccccc2c1=O | 2.7 | 43.5 | -0.8 | -3.0 | 51.1*
CCOC(=O)c1c(-c2ccc(C)cc2)csc1NC(=O)C1CC=CCC1C(=O)O (centres undefined) | 10.3 | -6.5 | 35.4* | -2.0 | -29.1
COc1ccc2c(Cl)c(C(=O)N/N=C/c3ccc4c(c3)OCO4)sc2c1 | -4.9 | 72.5*[fluorescence artefact?] | -3.4 | -3.0 | 37.0
CCOc1ccccc1CN1CCN(S(=O)(=O)CC)CC1 | 20.3 | 94.5* | 11.7 | 2.0 | 38.8
Cc1cccc(NC(=O)CN2C(=O)N/C(=C/c3ccc(C)o3)C2=O)c1 | 85.3* | -1.2 | -2.4 | 6.0 | 0.0
Cc1ccc(/C=C/C(=O)O)cc1S(=O)(=O)N(C)CCO | -10.0 | 5.4 | -0.6 | -2.0 | 0.7
CN1CCN(C(=S)NC(=O)c2ccco2)CC1 | 8.4 | -7.3 | -3.1 | 0.0 | -26.9
C=CCOc1c2ccc(C(=O)NCCc3ccc(C)cc3)cc2nn1C | 11.2 | 3.4 | -0.3 | -1.0 | -12.7
COc1ccc(/C=c2\s/c(=C\C(=O)C(C)(C)C)[nH]c2=O)cc1O | 57.6* | 2.9 | / | / | -58.5
O=S1(=O)c2ccccc2N=NN1Cc1ccc(Cl)c(Cl)c1 | 77.4* | 44.7 | 13.9 | -3.0 | 48.1
Cc1ccc(C)c(OCC(=O)Nc2ccc3c(c2)OCO3)c1C | -15.5 | -6.4 | -17.0 | -3.0 | 85.0*
